From PubChem BioAssay (NCI)
Compounds without any hit were thinned out: in the full panel of roughly 79,000, 15% have a hit. A number with no mark means an inactive call. Rule as the data show it: active = growth inhibition above about 70%; inactive = the rest.

assay: NCI Yeast Anticancer Drug Screen. Data for the mlh1 rad18 strain (AID 175); settings: S. cerevisiae mlh1 rad18 strain growth inhibition; at 50.0 µM; stronger effect = higher value
Outline: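 Test agents were incubated with a yeast strain of defined genotype (DNA damage repair defect). Inhibition of growth was derived by comparison with vehicle-exposed cultures.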

In order of rising growth inhibition:
1. CN(C)CCCn1c(=O)nc2n(-c3ccccc3)c3ccccc3nc-2c1=O  -44.5%
2. CC(C)c1cccc(C(C)C)c1NC(=O)C(=O)C1SC(=S)NC1=O (stereo not drawn)  -29.6%
3. Cc1sc2nc3n(c(=O)c2c1C)N=C(c1ccccc1)CS3  -17.2%
4. c1ccc2c3c([nH]c2c1)C1(CCCCC1)c1c([nH]c2ccccc12)C31CCCCC1  -10.9%
5. ClC1=C(Cl)C2(Cl)C3C(CC4C3C3(Cl)C(Cl)=C(Cl)C4(Cl)C3(Cl)Cl)C1(Cl)C2(Cl)Cl (stereo not drawn)  -9.9%
6. Brc1cccc(CCOCc2ccccc2)c1  -3.9%
7. NC(=O)/C=C/c1ccc([N+](=O)[O-])cc1  -3.4%
8. Cc1ccc(C2OC(=O)C(=O)C2=O)cc1 (stereo not drawn)  -3.35%
9. COC(=O)CCBr  3.5%
10. CCN(CC)C(=O)C1C(C=C(C)C)C1(C)C (stereo not drawn)  7.55%
11. CC1=CC(=O)N2[C@H](OC[C@@H]2C(C)C)O1  9.5%
12. COc1ccc(C(=O)c2ccccc2)c(N)c1  10.4%
13. CC(C)(C)c1ccc(C(=O)NCSCC(NC(=O)CCC(N)C(=O)O)C(=O)NCC(=O)O)cc1 (stereo not drawn)  14.8%
14. CC(/C=C/C(=O)c1sc(C(N)=S)nc1C)=C\c1ccccc1  22.2%
15. Cc1ccc(N2CCN(CCC(=O)O)CC2)cc1  22.4%
16. Cc1ccc(NC(=S)NC(=O)c2ccccc2)cc1  24.4%
17. CCCC(C)(CC)C(=O)O (stereo not drawn)  34.8%
18. CN(C)CCNC(=O)C(C)(C)Oc1ccc(C(=O)c2ccc(Cl)cc2)cc1Cl  40.2%
